# Screening data (PubChem)
# In the library only some 0.56% were active in any assay of this set; here they are far more common.
# N-glyco inh – increase of ERlucT glycosylation luciferase signal, primary screen, N-linked glycosylation inhibitor project, D54 ERlucT cells, luminescence, set 2; D54 ERlucT glycosylation luciferase reporter, 24 h; percent of 100 nM tunicamycin response; reporter increase, % at 12.5 µM; hit rate 0.23% among 360,000; AID 588692, 2011;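 active = mean luciferase reporter signal, scaled so untreated is 0 and the glycosylation-blocking control 100, at or above a set limit in every replicate; inconclusive = mean reaches the limit but not every replicate does; inactive = mean below the limit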;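 also: luciferase carries N-glycosylation sites so blocking glycosylation raises the light; 0% = median of neutral control wells and 100% = median of 100 nM tunicamycin wells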
# ERp5 inh – inhibitors of ERp5-driven insulin aggregation, primary screen, biochemical, turbidity, absorbance 650 nm, single point; Protein disulfide-isomerase A6 (Homo sapiens), Q15084; 90 min; AID 651711, 2012; hit rate 0.05% among 350,000; inhibition, % at 9.99 µM;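 active = mean replicate inhibition above about 25%, with every replicate also reaching it, limit read from the data, passing the limit was not always enough; inconclusive = only one of those two criteria met; inactive = neither criterion met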
# PvdQ inh – P. aeruginosa PvdQ acylase inhibitors, primary screen, biochemical, fluorescence, plate reader and imaging, single point. PvdQ acylase [Pseudomonas aeruginosa LESB58]. purified PvdQ acylase. inhibition, % at 10 µM. hit rate 0.063% among 340,000. AID 488965, 2010; in the data active = inhibition above about 30%, passing the limit was not always enough; inconclusive = no clear call, values can overlap the other calls;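 also: 0% = vehicle neutral wells and 100% = reference inhibitor wells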
# Vif imaging – HIV Vif self-association inhibitors, primary screen, imaging, HEK293T, single point | hit rate 0.35% among 340,000 | HEK293T cells, Vif self-association by quenched fluorescence, 24 h | AID 602346, 2012 | inhibition, % at 7.49 µM; in the data active = inhibition above about 50%, passing the limit was not always enough; inconclusive = no clear call, values can overlap the other calls; inactive = below about 31%
# PDI turbidity – inhibitors of human PDI, primary screen, biochemical, turbidity, single point, plate reader. AID 588391, 2011. inhibition, % at 10 µM. hit rate 0.052% among 350,000. PDI insulin aggregation turbidity, A650, 90 min. Protein disulfide-isomerase (Homo sapiens), P07237;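 active = mean inhibition across replicates of 30% or more, whatever share of single replicates reach that level; inconclusive = mean inhibition below 30% while every single replicate reaches 30%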
# Target sequence (P07237 whole entry, looked up): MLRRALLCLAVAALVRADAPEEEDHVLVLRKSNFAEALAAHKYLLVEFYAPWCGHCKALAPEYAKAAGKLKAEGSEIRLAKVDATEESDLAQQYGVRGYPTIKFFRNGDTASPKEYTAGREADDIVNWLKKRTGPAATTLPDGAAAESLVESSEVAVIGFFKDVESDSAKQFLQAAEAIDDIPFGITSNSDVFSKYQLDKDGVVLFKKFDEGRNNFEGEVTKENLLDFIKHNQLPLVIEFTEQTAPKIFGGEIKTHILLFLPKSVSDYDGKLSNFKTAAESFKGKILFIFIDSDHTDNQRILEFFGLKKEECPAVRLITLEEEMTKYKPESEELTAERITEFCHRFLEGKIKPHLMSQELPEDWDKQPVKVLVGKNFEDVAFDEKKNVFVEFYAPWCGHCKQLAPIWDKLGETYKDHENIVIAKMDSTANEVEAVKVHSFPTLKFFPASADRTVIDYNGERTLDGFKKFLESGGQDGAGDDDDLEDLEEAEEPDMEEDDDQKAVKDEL
# * marks the source's active call; other numbers are inactive results; ? = inconclusive; · = not tested or not shown.
SMILES,N-glyco inh,ERp5 inh,PvdQ inh,Vif imaging,PDI turbidity
COc1ccc2c3c([nH]c2c1)[C@H](CO)N(C(=O)C1CCOCC1)CC31CCN(Cc2nccs2)CC1,·,84*,·,·,·
CCc1cccc(CC)c1NC(=O)CN1C2CCCC1CC(NC(=O)Nc1cccc(OC)c1)C2 (stereo not drawn),39*,6,13,0,3
CN(C)CCNc1ccc2nnn3c4ccc(O)cc4c(=O)c1c23,?,5,-6,-9,-3
CCOC(=O)CN1C(=O)C(=O)N(Cc2c(F)cccc2Cl)C1=O,2,-1,-9,1,-6
CC(C)Cn1c(N)c(C(=O)COC(=O)c2ccc(O)cc2)c(=O)n(C)c1=O,2,0,-13,2,55*
COc1ccc(C(=O)Nc2nc3cc4c(cc3s2)OCCO4)c(OC)c1,-1,3,3,78*,-8
CC1CCN(c2cc(C#N)c(C#N)cc2[N+](=O)[O-])CC1,-1,·,-14,90*,-2
COc1ccc2c3c([nH]c2c1)[C@@H](CO)N(Cc1nccs1)CC31CN(C(=O)C2CCCC2)C1,·,80*,·,·,·
O=c1ccnc2n1COCS2,3,-4,-11,-5,-3
Cc1ccc(S(=O)(=O)N2CCOCC2)cc1NC(=O)CSc1ncccn1,0,3,1,0,3
CCn1c(SCC(=O)NCC2CCCO2)nnc1-c1ccc(Cl)cc1 (stereo not drawn),0,-1,9,54*,-3
c1ccc(CCNCc2cccs2)nc1,0,-4,6,27,14
COc1ccc2nc(C)cc(Nc3ccc(N4CCOCC4)cc3)c2c1,49*,·,6,27,4
O=C(N=c1ccn(-c2nc3ccccc3nc2NS(=O)(=O)c2ccc(Cl)cc2)cc1)c1cccs1,0,3,-12,82*,-4
Cn1c(=O)[nH]c(=O)c2c1nc(NN)n2CCOc1ccccc1,61*,-1,-11,0,-2
Cc1ccc(C(=O)N/C(=C\c2sccc2C)C(=O)NCc2ccncc2)cc1,2,·,5,0,7
Cc1cccc(C2c3[nH]c4ccccc4c3CCN2C(=O)c2ocnc2C)n1 (stereo not drawn),2,1,-18,4,1
N#C/C(=C\c1ccccc1OCc1ccc(C(=O)O)cc1)C(=O)Nc1ccc(O)cc1,0,-1,-8,21,51*
CC(=O)c1cccc(NC(=O)NC2CC3CCCC(C2)N3CC(C)C)c1 (stereo not drawn),3,·,4,54*,-5
Cc1cc(NCCN2CCOCC2)c2ccc3ccccc3c2n1,38*,0,2,1,-8
COc1ccc(-c2ccc(OC)cc2)cc1,2,·,52*,6,-7
CCn1c(CNC(=O)Cc2ccc(OC)cc2)nnc1SCC(=O)c1ccccc1,-1,4,-14,18,2
OC(c1ccc2c(c1)OCO2)c1nccc2ccccc12 (stereo not drawn),1,15,3,13,-2
COc1ccc2c3c([nH]c2c1)[C@H](CO)N(C(=O)C1CC1)CC31CCN(Cc2nccs2)CC1,·,-9,·,·,·
Cc1cc(C)cc(NC(=O)C2C3C=CC(O3)C2C(=O)O)c1 (stereo not drawn),2,3,-6,51*,11
Nc1nc(-c2cc3ccccc3o2)cs1,-4,8,1,-6,5
O=C(NC1CCCCC1)c1ccc([N+](=O)[O-])o1,41*,·,-4,25,-6
O=C1NCCCC1C(=O)N/N=C/c1cc([N+](=O)[O-])ccc1O (stereo not drawn),1,5,-2,-2,5
O=[N+]([O-])c1cc(-c2ccc(/C=N\n3cnnc3)o2)cc([N+](=O)[O-])c1,2,-2,6,121*,-4
CCc1ccc(N2Cc3ccccc3C2)cc1,-7,3,7,10,-10
